Laboratory results as given in PubChem BioAssay (NCI).
Values joined by “and” are separate entries in the source; they are usually repeats but may differ in a detail not shown here. Equal values may be shown once. About 83,000 compounds went through this panel and 20% of them were active in at least one assay; those are over-represented in the sample as a whole.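 How to read the values: 0–100, growth inhibition (40 = 60% inhibited); 0, no net growth; -100 to 0, cell death (-40 = 40% of starting cells died; -100 = all dead).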 A number with no mark means an inactive call. Active and inactive are the calls of the source. The calls were made as follows: active = growth percent below 10; inactive = the rest.

Test system: HCT-116 colon
Assay: NCI-60 one-dose screen, 48 h (100 = growth as untreated, 0 = no growth, -100 = all killed)
Conditions: 10 µM unless noted

Compound | growth
CN(C)C(=O)c1cc2cnc(Nc3ccc(-c4csc5c(=S)cc(N6CCOCC6)oc45)cc3)nc2n1C1CCCC1 | 2.89% (active)
CN1CCN(c2ccc(/C=C/C(=O)c3ccc(O)cc3)cc2)CC1 | 99.2%
CCCCC(NC(=O)CN1C(=O)/C(=C/C(C)=C/c2ccccc2)SC1=S)C(=O)O (centres undefined) | 98.5%
CC1(Cc2ccccc2)CC2=C(C(=O)O1)C(c1ccccc1)NC(=O)N2 (centres undefined) | 86.9%
COc1ccc(-c2nc(Cl)c3c(C)nn(-c4ccc(F)cc4)c3n2)cc1 | 96.5%
CCCCn1c(C(=O)c2c[nH]c3ccccc23)n[nH]c1=S | 92.4%
COc1ccc(/C=C2\COc3ccc(O)c(O)c3C2=O)c(OC)c1OC | 14.6%
C=C(CN1CC=CCC1)[C@@H]1CC[C@]2(COC(C)=O)CC[C@]3(C)[C@H](CC[C@@H]4[C@@]5(C)CC[C@H](O)C(C)(C)[C@@H]5CC[C@]43C)[C@@H]12 | 93.6%
O=[N+]([O-])c1ccc(S(=O)Cc2ccccc2)c([N+](=O)[O-])c1 (centres undefined) | -88.5% (active) and -82.3% (active)
O=C(Cn1cc(CN2CCN(c3ccnc4cc(Cl)ccc34)CC2)nn1)Nc1cccc([N+](=O)[O-])c1 | 101%
Nc1n[nH]c2cccc(C#Cc3cccc(NC(=O)c4ccc(N5CCOCC5)c(C(F)(F)F)c4)c3)c12 | 2.84% (active)
COC1=CC(=O)C(OC)=C(O)C1=O | 98.7%
CONC1=Nc2cc(NC(N)=NCc3ccccc3)c(N(C)C3CCCCC3)cc2OC1 | 45.8%
Cc1ccc(NC(=O)c2ccc(CN3CCN(C)CC3)cc2)cc1Nc1nccc(-c2cccnc2)n1 | 81.4% and 55.1%
COc1ccc2c(O)c(/C=C3\N=Nc4nc(C)ccc43)oc2c1CC1CCNCC1 | 35.3%
COc1ccc(C(=O)N/N=C/c2ccc(O)cc2O)cc1Nc1ccnc(C(F)(F)F)c1 | 15.6%
COc1ccc(-c2cc(-c3cc(OC)c(OC)c(OC)c3)c(C#N)c(=O)n2CCCCC(=O)O)cc1 | 94.1%

Compound | growth
COc1cc(-c2[nH]ncc2Nc2ccc(Cl)cc2)cc(OC)c1OC | 58.4%
Nc1ccc(S(=O)(=O)c2ccc(N)cc2)cc1 | 107% and 94.9%
C/C(=C(\c1ccc(OCCN2CCOCC2)cc1)c1ccc(OC(=O)C2CCCCC2)cc1)c1ccc(Cl)cc1 | 78.7%
CCN(CC)CCOc1ccc(/C(=C(\Cl)c2ccccc2)c2ccccc2)cc1 | 11.4% and 57.8%
CSc1nnc(-c2cc3c([nH]c4ccccc43)c(-c3cccc(O)c3)n2)n1-c1ccc(C)cc1 | 23.8%
COc1ccc(/C(C)=C(\c2ccc(OCCN3CCCCCC3)cc2)c2ccc(OC(=O)C3CCCCC3)cc2)cc1 | -63.9% (active)
N=C1/C(=C2\NC3C=CC=CC3S2)C(c2ccc(Cl)cc2)C2C(=O)N(c3ccccc3)C(=S)N12 (centres undefined) | 101%
Nc1nc(Nc2cccnc2)sc1C(=O)c1ccccc1F | 3.8% (active)
O=C1/C(=C/c2ccc(F)c(F)c2)CN(C(=O)C(Cl)Cl)C/C1=C\c1ccc(F)c(F)c1 | -98.9% (active)
O=C([C@H]1C[C@H]1c1ccc(S(F)(F)(F)(F)F)cc1)N1CCN(c2cc(Cl)ccc2C(F)(F)F)CC1 | 60.2%
O=C(NNc1ccccc1)c1ncc[nH]1 | 64.4%
COc1cccc(C2C(C#N)=C(N)Oc3cc(OCCCCCC[P+](c4ccccc4)(c4ccccc4)c4ccccc4)ccc32)c1 (centres undefined) | -81% (active)
CCOC(=O)N(O)c1ccc(/C=C/c2ccccc2)cc1 | 11.2% and 17.6%
CN(C)CCN1C(=O)c2c(c3c4ccccc4n4c3c3c2c2ccccc2n3C2CC(O)C(O)C4(C)O2)C1=O (centres undefined) | 22.4%
O=C(CCCOc1ccc(Br)cc1)Nc1ncc(Cc2ccc(F)cc2)s1 | 36.6%
O=C(O)C1C2CCC1C(O)C2 (centres undefined) | 100% and 101%
Nc1nc(Nc2ccc(F)cc2)nn1C(=O)c1cc(Cl)ccc1Cl | 58.6%
